Test results as given in PubChem BioAssay AID1259251 (The Scripps Research Institute Molecular Screening Center, 2017).
About 580 (1.9%) of roughly 30,000 compounds were called active. The sample as a whole holds a higher share of actives than the screen did. A number with no mark means an inactive call. No stated cut-off is given here; in the data, active means inhibition above about 43%; inactive means the rest.

These molecules were tested against Serine/threonine-protein kinase ULK1 (Homo sapiens) (UniProt O75385) (assay: ULK1 kinase inhibitors, primary screen, biochemical, AlphaScreen (AID 1259251;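 further: 0% = median of compound wells and 100% = no enzyme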)). Conditions: AlphaScreen Atg13 phosphorylation by ULK1, luminescence; at 5.96 µM; hits give high values.
Serine/threonine-protein kinase ULK1 (Homo sapiens), sequence (O75385 whole entry, looked up): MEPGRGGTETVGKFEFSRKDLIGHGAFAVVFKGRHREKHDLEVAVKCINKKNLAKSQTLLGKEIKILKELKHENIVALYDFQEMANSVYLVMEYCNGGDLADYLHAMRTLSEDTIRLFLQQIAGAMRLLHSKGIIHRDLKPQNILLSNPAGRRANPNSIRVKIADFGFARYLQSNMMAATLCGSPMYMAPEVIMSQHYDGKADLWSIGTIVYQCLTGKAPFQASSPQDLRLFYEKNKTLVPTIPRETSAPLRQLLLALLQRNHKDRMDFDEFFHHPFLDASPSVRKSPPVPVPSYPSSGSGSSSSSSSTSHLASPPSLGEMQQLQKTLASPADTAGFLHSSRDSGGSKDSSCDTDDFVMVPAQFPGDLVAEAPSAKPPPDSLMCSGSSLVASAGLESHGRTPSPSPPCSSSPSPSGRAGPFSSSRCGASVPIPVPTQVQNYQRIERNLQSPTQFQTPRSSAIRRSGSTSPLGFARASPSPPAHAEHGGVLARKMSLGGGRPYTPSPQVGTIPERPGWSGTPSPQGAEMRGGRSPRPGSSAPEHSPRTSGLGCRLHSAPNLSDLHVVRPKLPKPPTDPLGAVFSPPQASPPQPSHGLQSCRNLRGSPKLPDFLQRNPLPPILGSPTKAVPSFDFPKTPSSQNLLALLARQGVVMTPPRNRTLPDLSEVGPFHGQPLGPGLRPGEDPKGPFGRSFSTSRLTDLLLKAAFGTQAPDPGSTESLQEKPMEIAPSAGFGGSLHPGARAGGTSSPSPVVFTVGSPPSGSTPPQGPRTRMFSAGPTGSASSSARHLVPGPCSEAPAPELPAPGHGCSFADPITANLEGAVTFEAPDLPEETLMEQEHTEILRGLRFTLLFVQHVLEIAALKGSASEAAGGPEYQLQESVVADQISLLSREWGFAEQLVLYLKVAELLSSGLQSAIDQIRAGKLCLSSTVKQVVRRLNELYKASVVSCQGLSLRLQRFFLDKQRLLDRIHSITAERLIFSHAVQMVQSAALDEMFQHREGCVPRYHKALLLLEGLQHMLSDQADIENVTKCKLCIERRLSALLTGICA

Row | SMILES | inhibition
1 | CC(C)N(CCNc1ccnc(Nc2ncccn2)n1)C(C)C | -7.14%
2 | COc1cccc(Nc2nccc(-c3ccc4c(=O)n(C5CC5)c(C)nc4c3)n2)c1 | 21.2%
3 | CC(C)n1cnc2c(Nc3ccc(N4CCOCC4)cc3)nc(NC3CCC(O)CC3)nc21 (stereo not drawn) | 43.6% (active)
4 | COc1cc(Nc2nc(Nc3cc(OC)c(OC)c(OC)c3)c3[nH]cnc3n2)cc(OC)c1OC | 16.2%
5 | COc1ccc(Oc2ncc(-c3ccc(OC)cc3)cn2)cc1 | -2.6%
6 | CCCN1CCc2c(sc(N)c2C(=O)OC)C1 | 7.44%
7 | COc1ccc(-c2nc(NCCN3CCOCC3)c3ncn(-c4ccccc4)c3n2)cn1 | -16.5%
8 | O=C(NCCc1cccnc1)c1ccc2c(c1)CC(c1nc3ccc(-c4cn[nH]c4)cc3c(=O)[nH]1)CO2 (stereo not drawn) | 1.53%
9 | O=C(CNS(=O)(=O)c1ccc(Cl)cc1)OCC(=O)c1ccccc1 | 14.9%
10 | O=C(NCc1cccnc1)c1ccnc(NCc2cccnc2)c1 | 8.32%
11 | O=C(NCCc1ccc(O)cc1)c1csc(Nc2ccc(N3CCOCC3)cc2)n1 | 13.3%
12 | c1cc(Nc2nc(Nc3ccc(N4CCOCC4)cc3)c3ncn(-c4ccsc4)c3n2)ccn1 | 19.3%
13 | Nc1nc(Nc2cnccn2)cc(NC2CCN(Cc3ccccc3)CC2)n1 | -0.08%
14 | COC(=O)c1ccc(C2Nc3c(C(=O)OC)cccc3C3C=CCC32)cc1 (stereo not drawn) | 7.56%
15 | O=C(Nc1ccccc1)c1ccc2nc(NCCN3CCOCC3)sc2c1 | 2.47%
16 | COc1ccc(CCNc2nc(-c3ccc(N4CCOCC4)nc3)ncc2C)cc1 | -5.93%
17 | COc1ccc(Cl)cc1NC(=O)COc1cccc2c1OC(C)(C)C2 | -8.02%
18 | COc1ccc(CCNc2cc(-c3csc4ccccc34)ncn2)cc1 | -12%
19 | COc1ccc(CCNc2nc(Nc3ncccn3)nc3c2ncn3CCN2CCCC2=O)cc1 | 27.6%
20 | CNC(=O)c1cc(F)ccc1Nc1cc(Nc2ccc3[nH]ncc3c2)ncc1C(F)(F)F | 78.3% (active)
21 | O=C(Nc1ccc(N2CCOCC2)cc1)c1csc(Nc2ccc(-n3ccnc3)cc2)n1 | 47.9% (active)
22 | COC1CCN(c2ncn(-c3ccc(Nc4nccc(-c5cncc(N6CCOCC6)c5)n4)cc3)n2)CC1 | -6.75%
23 | CN1CCN(c2ncn(-c3ccc(Nc4nccc(-c5ccc(NS(C)(=O)=O)cc5)n4)cc3)n2)CC1 | 63.3% (active)

Row | SMILES | inhibition
24 | Cc1ccc(-c2ncn(-c3ccc(Nc4nccc(-c5cc(C#N)cc(N6CCCC(O)C6)c5)n4)cc3)n2)cn1 (stereo not drawn) | 0.75%
25 | CC(C)c1nc2ccc(-c3ccnn3C)cc2c(=O)[nH]1 | -1.76%
26 | CC(=O)Nc1ccc(Nc2ncnc3c2nc(-c2cccc(N)c2)n3C(C)C)cc1 | -4.82%
27 | CC(C)n1cnc2c(NCCO)nc(Nc3ccc(C(F)(F)F)cc3)nc21 | -7.45%
28 | CC(=O)c1cccc(-c2nccc(Nc3ccccc3)n2)c1 | -2.99%
29 | CC(C)n1cnc2c(NCc3ccccc3)nc(NC3CCC(O)CC3)nc21 (stereo not drawn) | 0.05%
30 | COc1cc(NC(=O)c2cnc(Nc3ccc(C(F)(F)F)cc3)s2)cc(OC)c1OC | -10.3%
31 | CC(=O)Nc1ccc(NC(=O)c2ccc(-c3ccc(C(N)=O)cc3)s2)cc1 | -5.71%
32 | Cc1noc(C)c1-c1nc(N)c2ncn(-c3ccccc3)c2n1 | 29.2%
33 | FC(F)(F)c1cnc(Nc2ccc(N3CCOCC3)cc2)cc1-n1ncc2ccccc21 | 2.76%
34 | O=C(NCc1cccc(NC(=O)C2CC2)c1)Nc1ccc(-c2cn[nH]c2)cc1 | 6.93%
35 | COc1ccc(-c2nc3ncnc(NCCc4ccc(O)cc4)c3[nH]2)cn1 | -9.33%
36 | Fc1ccc(CNc2ncc3ccc(-c4cn[nH]c4)cc3c2Cl)cc1 | 70.6% (active)
37 | CC(C)NC(=O)c1cccc(NC(=O)Nc2ccc(-c3ccnc(N)n3)cc2)c1 | 1.02%
38 | COc1ccc(CNC(=O)c2c[nH]c3cc(-c4cn[nH]c4)ccc23)cc1 | -3.48%
39 | FC(F)(F)c1ccc(Cn2cnc3c(Nc4ccc5c(c4)OCO5)nc(N4CCC(N5CCOCC5)CC4)nc32)cc1 | 10%
40 | CC(=O)c1cccc(-c2nc3c(Nc4ccc(N5CCOCC5)cc4)ncnc3n2C(C)C)c1 | 67.5% (active)
41 | CCN(CC)CCNC(=O)c1ccc(Nc2cc(Nc3ccccc3C(=O)NC)c(C(F)(F)F)cn2)c(C)c1 | 88.5% (active)
42 | CCN(C(=O)c1ccc(Br)cc1)c1ccccc1 | 2.64%
43 | Cc1cnc(CNc2cc(-c3ccccc3F)nc(C)n2)nc1 | 3.69%
44 | Cc1cnc(-c2ccc(N3CCOCC3)nc2)nc1NCCN1CCOCC1 | 2.67%
45 | c1cnc2ccc(Nc3nc4ncnc(NCc5nc6ccccc6[nH]5)c4[nH]3)cc2c1 | 15.5%
46 | O=C(NCc1cccnc1)c1cccc(Nc2ccc(N3CCOCC3)cc2)n1 | 5.75%

Row | SMILES | inhibition
47 | OCCNc1nc(Nc2ccccn2)nc2nc[nH]c12 | 8.19%
48 | CCN(CC)C(=O)C1CCCN(c2nc(NCCOc3ccccc3)c3ncn(C(C)C)c3n2)C1 (stereo not drawn) | 4.04%
49 | Cc1ncn(-c2ccc(Nc3nccc(-c4cc(C#N)cc(NC5CCN(C)CC5)c4)n3)cc2)n1 | 3.12%
50 | CC(C)n1c(-c2ccc(C(N)=O)cc2)nc2c(NCCN3CCOCC3)ncnc21 | -4.64%
51 | O=C(Oc1ccc([N+](=O)[O-])cc1)c1ccc2c(c1)C(=O)N(c1ccc([N+](=O)[O-])cc1)C2=O | 8.64%
52 | COc1ccc(CCNc2cc(NC3CCN(Cc4ccccc4)CC3)ncn2)cc1 | -6.44%
53 | CCN(CC)CCNC(=O)c1ccc(Nc2cc(Nc3ccccc3C(=O)NC)c(C(F)(F)F)cn2)nc1 | 92.4% (active)
54 | O=C1CCCN1CCn1cnc2c(NCc3cccc(C(F)(F)F)c3)nc(Nc3nccc4ccccc34)nc21 | -5.58%
55 | CN(C)c1cccc(Nc2nccc(NCc3ccccc3)n2)c1 | 1.8%
56 | COc1cc(OC)nc(Oc2ccccc2/C=N/N(C)C(N)=S)n1 | 10.3%
57 | Cc1nc(C)n(-c2ccc(Nc3ncc4ccc(-c5cnn(C)c5)cc4n3)cc2)n1 | 75.2% (active)
58 | O=C(Nc1ccc2[nH]ncc2c1)c1ccnc(OC2CCN(Cc3ccccc3)CC2)c1 | -8.14%
59 | O=C(Nc1ccc(N2CCOCC2)cc1)c1cnc(Nc2ccc(-n3ccnc3)cc2)s1 | 17.6%
60 | COc1cc(Nc2cc(NC3CC3)ncn2)cc(OC)c1OC | -5.2%
61 | c1ccc(Oc2cc(NC3CC3)ncn2)cc1 | 4.64%
62 | O=C1CCCN1CCn1cnc2c(Nc3ccc(N4CCOCC4)cc3)nc(NCc3ccc4c(c3)OCO4)nc21 | 11.6%
63 | COc1ccc(CCNC(=O)c2cnc(-c3cccs3)s2)cc1 | -2.76%
64 | Cc1ncc2c(NCCCN3CCOCC3)nc3ccccc3n12 | 12.3%
65 | CCN(CC)C(=O)C1CCCN(c2cccc(C(=O)NCc3nc4ccccc4[nH]3)c2)C1 (stereo not drawn) | 7.49%
66 | O=C(Nc1ccc2[nH]ncc2c1)[C@H]1C[C@@H](O)CN1C(=O)Cc1ccc(Br)cc1 | 5.77%
67 | COc1ccc2c(c1)CC(C(=O)Nc1nc3ccc(-c4cn[nH]c4C)cc3s1)CO2 (stereo not drawn) | -7.18%
68 | Cn1nnnc1-c1ccc(Nc2nccc(-c3ccc(N4CCC(O)CC4)c(C#N)c3)n2)cc1 | 64.2% (active)
